Assay outcomes (PubChem)
Rows were chosen to be rich in hits. Some 3.1% of all compounds tested hit in one or more screens of this group.
Neddyl block: cullin neddylation inhibition. calls only at 25 µM. TR-FRET cullin neddylation, biochemical. AID 651699. 360,000 tested, 0.58% active. P61081+Q13564; in the data active means inhibition above about 36%
UHRF1 binding: human UHRF1 methylated DNA binding inhibitors | UHRF1 binding to methylated oligo, TR-FRET | 370,000 tested, 0.75% active | AID 687016 | inhibition, % at 4.4 µM; in the data active means inhibition above about 21%;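 further: UHRF1 SRA domain binding a hemimethylated CpG hairpin DNA probe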
Rin1-Abl PPI inh: inhibitors of human Rin1-Abl protein interaction | 360,000 tested, 0.4% active | TR-FRET Rin1/Abl binding, biochemical | inhibition, % at 7.35 µM | P00519+Q13671; in the data active means inhibition above about 5%, passing the limit was not always enough
LEDGF integ inh: blocks HIV-1 LEDGF/p75-dependent DNA integration; 370,000 tested, 0.64% active; inhibition, % at 3.7 µM; TR-FRET IN-LEDGF/p75 DNA integration, Eu/Cy5; AID 743269;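 active means inhibition above the screen-wide mean plus 3 SD, cut at about 13% in these data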;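 further: signal is the Cy5 over europium emission ratio at 671 and 618 nm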
proKLK7 act: activates the human kallikrein-7 zymogen; P49862; purified proKLK7, EDANS-DABCYL substrate fluorescence; 100% is mature enzyme control, 0% vehicle; activation, % at 7 µM; 370,000 tested, 0.9% active; AID 652039;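 active means activation above the mean of all tested compounds plus 3 SD, computed per campaign excluding outliers beyond control limits, cut at about 13% in these data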
Target sequence (P49862 whole entry, looked up): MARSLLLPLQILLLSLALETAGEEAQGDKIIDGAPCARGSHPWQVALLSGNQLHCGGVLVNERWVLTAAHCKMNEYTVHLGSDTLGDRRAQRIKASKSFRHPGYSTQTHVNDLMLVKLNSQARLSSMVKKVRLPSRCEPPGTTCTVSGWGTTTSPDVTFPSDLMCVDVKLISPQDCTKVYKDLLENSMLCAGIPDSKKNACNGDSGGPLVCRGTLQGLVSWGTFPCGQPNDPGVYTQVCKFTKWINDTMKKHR
MBD2 DNA inh: blocks human MBD2 binding to methylated DNA; 370,000 tested, 0.31% active; TR-FRET, MBD2 binding to methylated oligonucleotide; Q9UBB5; inhibition, % at 4.4 µM; AID 686964; in the data active means inhibition above about 13%
Target sequence (Q9UBB5 whole entry, looked up): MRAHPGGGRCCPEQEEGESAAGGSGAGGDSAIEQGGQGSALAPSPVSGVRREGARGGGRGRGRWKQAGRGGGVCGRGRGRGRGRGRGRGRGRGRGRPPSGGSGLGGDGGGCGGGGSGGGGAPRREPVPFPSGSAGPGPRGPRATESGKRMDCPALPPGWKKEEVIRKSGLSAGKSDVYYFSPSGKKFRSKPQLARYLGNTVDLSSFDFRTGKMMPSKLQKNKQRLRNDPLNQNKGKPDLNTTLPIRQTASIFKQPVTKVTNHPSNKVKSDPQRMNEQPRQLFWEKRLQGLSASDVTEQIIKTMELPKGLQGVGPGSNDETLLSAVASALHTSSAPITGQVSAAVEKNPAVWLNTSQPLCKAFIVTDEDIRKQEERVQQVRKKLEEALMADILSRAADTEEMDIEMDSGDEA
IN multimer act: activates HIV-1 integrase multimerization in LEDGF counter-screen. TR-FRET HIV-1 integrase multimerization, biochemical. shares compounds with LEDGF integ inh. activation, % at 7.7 µM. 2,000 tested, 17% active; in the data active means activation above about 8.9%
TRFRET interf: counter-screen for LEDGF/p75 integration inhibitors: TR-FRET optical interference. shares compounds with LEDGF integ inh. TR-FRET optical interference counterscreen, HIV-1 IN multimerization. inhibition, % at 7.7 µM. 2,000 tested, under 10 active;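 active means inhibition above the mean over all tested compounds plus 3 SD, which no compound reached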
IN-LEDGF confirm: LEDGF/p75-dependent HIV-1 integration inhibition, confirmation; TR-FRET LEDGF/p75-dependent HIV-1 integration, biochemical; inhibition, % at 3.7 µM; shares compounds with LEDGF integ inh; 2,000 tested, 36% active; AID 1053136; in the data active means inhibition above about 14%
Of the large screens only hits and unclear results are named; the others gave an inactive call (follow-up assays come after a bar, where shown).

CC(=O)NC(=S)Nc1ccc(NC(=S)NC(=O)/C=C/c2ccco2)cc1	none
CC(=O)c1cccc(NC(=O)CSc2nc(=O)n(CCN3CCOCC3)c3c2CCCC3)c1	none
Cc1cc(Nc2nc3ccccc3nc2Cl)n(-c2ccc([N+](=O)[O-])cc2)n1	LEDGF integ inh 82 | IN multimer act inactive | TRFRET interf inactive | IN-LEDGF confirm inactive
O=C1CN(S(=O)(=O)c2cc(Br)ccc2Br)CCN1	none
COC(=O)c1ccc(CSc2nnnn2-c2ccccc2)o1	none
O=C(NCC1CCCO1)c1cc2nc(-c3ccco3)cc(C(F)(F)Cl)n2n1 (configuration not stated)	none
N#CCSc1ccccc1NC(=O)COc1ccc(-c2nnco2)cc1	LEDGF integ inh 14 | IN multimer act inactive | TRFRET interf inactive | IN-LEDGF confirm inactive
COc1ccc(-n2c(SCCNCCO)nc3sc4c(c3c2=O)CCCC4)cc1	none
Cc1nc(SCC(=O)NCc2ccc3c(c2)OCO3)c(C#N)c2c1CCCC2	LEDGF integ inh 91 | IN multimer act inactive | TRFRET interf inactive | IN-LEDGF confirm inactive
O=C(CSc1nnc(COc2ccccc2)n1Cc1ccco1)Nc1ccc2c(c1)OCO2	none (no result: Neddyl block, Rin1-Abl PPI inh)
O=c1c2c(nc3c(-c4ccccc4)c[nH]n13)CCC2	none (not shown: Neddyl block)
CC(C)C[C@H]1CN([C@@H](Cc2ccccc2)CN2CCC[C@@H]2CN2C(=O)C(=O)NC[C@@H]2Cc2ccccc2)C(=O)C(=O)N1CC1CCCCC1	none
COC1=C(Nc2ccc(OC)cc2)C(=O)c2ccccc2C1=O	LEDGF integ inh 18 | IN multimer act inactive | TRFRET interf inactive | IN-LEDGF confirm inactive
Cc1ccc(S(=O)(=O)NC2=NCN(CCN3CCOCC3)CN2)cc1	LEDGF integ inh 22 | IN multimer act inactive | TRFRET interf inactive | IN-LEDGF confirm inactive
O=C(O)CCCC(=O)Nc1ccc(N2CCCC2)cc1	UHRF1 binding 21, LEDGF integ inh 14 | IN multimer act 12 | TRFRET interf inactive | IN-LEDGF confirm inactive
CC(=O)OCC(OC(C)=O)C(OC(C)=O)C(OC(C)=O)C(=O)Nc1cccc(C)c1 (configuration not stated)	none
CC(=O)Oc1ccc2c(c1)C(=O)c1ccccc1CO2	none
COc1ccc(OCCN2CCN(C(=O)c3ccc(OC)c(OC)c3)CC2)cc1	none
CCCCCCCC(=O)O	none
CCOc1ccc(Cl)cc1-c1cc(C(=O)NCc2ccccc2)[nH]n1	none
Nn1cnnc1N/N=C/c1ccc(Cl)cc1Cl	LEDGF integ inh 47.9 | IN multimer act inactive | TRFRET interf inactive | IN-LEDGF confirm inactive
CCCCNC(=O)C[C@H]1C[C@@]2(C(=O)OC)C(=C[C@H](COCc3ccccc3)O[C@@H]2C)N(CCC2=CCCCC2)C1=O	none (no result: Neddyl block, Rin1-Abl PPI inh)
COc1ccccc1NS(=O)(=O)c1ccc(C)c(C(=O)NCCCN2CCCC2=O)c1	none
O=C(OCc1cn(Cc2ccccc2)nn1)N1CCOCC1	none (no result: Neddyl block, Rin1-Abl PPI inh)
O=C(Nc1nc(-c2ccco2)c(-c2ccco2)s1)C1CCC1	LEDGF integ inh 17 | IN multimer act inactive | TRFRET interf inactive | IN-LEDGF confirm 21
CCCCNC(=O)C1C(c2ccc(OC)cc2)=Nc2ccccc2N1C(=O)Cc1cc(OC)cc(OC)c1 (configuration not stated)	none (no result: Rin1-Abl PPI inh)
COc1cc(/C=N/Nc2nncn2N)ccc1OCc1c(C)no[n+]1[O-]	LEDGF integ inh 58.8 | IN multimer act inactive | TRFRET interf inactive | IN-LEDGF confirm inactive
CCCCN1CC(COCc2ccccc2)Oc2cccc(Sc3ccc(OC)c(OC)c3)c2S1(=O)=O (configuration not stated)	none (no result: Neddyl block, Rin1-Abl PPI inh)
CC1Cc2ccccc2N1C(=O)CSCC(=O)O (configuration not stated)	LEDGF integ inh 16 | IN multimer act inactive | TRFRET interf inactive | IN-LEDGF confirm inactive
C/C(=C\C(=O)c1ccc(F)cc1)Nc1ccc(N2CCOCC2)cc1	LEDGF integ inh 23 | IN multimer act inactive | TRFRET interf inactive | IN-LEDGF confirm inactive
Cc1ccsc1/C=N/NC(=O)c1nnn(-c2nonc2N)c1CN(C)c1ccccc1	none
O=C(NCc1ccccc1)c1cc(C2CCCN(C(=O)c3ccccc3)C2)on1 (configuration not stated)	none
Cc1ccc(NC(=O)CSc2nnc(-c3ccco3)c(-c3ccco3)n2)cc1	LEDGF integ inh 25 | IN multimer act inactive | TRFRET interf inactive | IN-LEDGF confirm 28
Cc1cccn2c(=O)c3cc(C(=O)NC4CCCC4)c(=N)n(C4CCCC4)c3nc12	none
O=C(Nc1ccccc1N1CCCCC1)c1ccc(OC(F)F)cc1	LEDGF integ inh 35.9 | IN multimer act inactive | TRFRET interf inactive | IN-LEDGF confirm inactive
Cc1cc(=O)n2[nH]c(-c3ccsc3-n3c(C)ccc3C)cc2n1	LEDGF integ inh 28 | IN multimer act 25 | TRFRET interf inactive | IN-LEDGF confirm 50
COc1ccc(-n2c(C)cc(/C=N/Nc3nnc(C)n3N)c2C)cc1	LEDGF integ inh 49 | IN multimer act inactive | TRFRET interf inactive | IN-LEDGF confirm inactive
CC(=O)Nc1ccc(CNc2nc(NCc3cccs3)nc3ccsc23)cc1	none
CCN(Cc1ccc(NC(C)=O)cc1)CC1CCCN(CCc2cccc(OC)c2)C1 (configuration not stated)	LEDGF integ inh 63 | IN multimer act inactive | TRFRET interf inactive | IN-LEDGF confirm inactive
COc1ccc(CCNC(=O)Cc2cccs2)cc1OC	LEDGF integ inh 22 | IN multimer act inactive | TRFRET interf inactive | IN-LEDGF confirm inactive
Cc1ccccc1OCC(=O)NCC(c1cccs1)N1CCOCC1 (configuration not stated)	none
COc1ccc(/C=N/NC(=O)c2nn(-c3ccccc3)c(=O)c3c(N)scc23)cc1	LEDGF integ inh 17 | IN multimer act inactive | TRFRET interf inactive | IN-LEDGF confirm 17
CC(=O)Nc1ccc(OCc2cn(CC(=O)c3ccc(O)cc3)nn2)cc1	LEDGF integ inh 15.1 | IN multimer act inactive | TRFRET interf inactive | IN-LEDGF confirm inactive
C=CCn1c(COc2ccc(C)cc2)nnc1SCC(=O)c1ccc(-c2ccccc2)cc1	none (no result: Neddyl block, Rin1-Abl PPI inh)
O=S(=O)(O)c1cc(O)c(N=Nc2ccc(O)cc2O)c2ccccc12	LEDGF integ inh 32 | IN multimer act 95 | TRFRET interf inactive | IN-LEDGF confirm 40
CCN(CC)S(=O)(=O)c1ccc(C(=O)NCc2ccc3c(c2)OCO3)cc1	none
Cc1c2ccccc2nc2c(F)c(NCCO)c(F)c(F)c12	LEDGF integ inh 14 | IN multimer act inactive | TRFRET interf inactive | IN-LEDGF confirm inactive
